Among the data in PubChem BioAssay AID602281 (The Scripps Research Institute Molecular Screening Center, 2012) are inhibition values, retold here.

The whole screen tested about 360,000 compounds, of which about 2,900 (0.81%) were called active. What follows is part of a selection rich in actives, with near analogues and random picks from the rest. Unmarked numbers belong to inactive results.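 How the source made its calls: active means inhibition above the mean inhibition across every tested compound plus 3 SD (cut at about 22% in these data); inactive means the rest.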

This assay deals with Perilipin-5 (Homo sapiens) + 1-acylglycerol-3-phosphate O-acyltransferase ABHD5 (Homo sapiens) (UniProt Q00G26+Q8WTS1). The assay is described as follows: ABHD5-PLIN5 interaction inhibitors, primary screen, cell lysate, split luciferase complementation, luminescence (AID 602281).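 Further: 0% = DMSO only wells and the 100% control is not disclosed.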 The conditions noted are these: Split G. princeps luciferase complementation, 4 h, at 4 µM, stronger effect = higher value.
Sequence of Perilipin-5 (Homo sapiens) + 1-acylglycerol-3-phosphate O-acyltransferase ABHD5 (Homo sapiens) (Q00G26 whole entry, looked up): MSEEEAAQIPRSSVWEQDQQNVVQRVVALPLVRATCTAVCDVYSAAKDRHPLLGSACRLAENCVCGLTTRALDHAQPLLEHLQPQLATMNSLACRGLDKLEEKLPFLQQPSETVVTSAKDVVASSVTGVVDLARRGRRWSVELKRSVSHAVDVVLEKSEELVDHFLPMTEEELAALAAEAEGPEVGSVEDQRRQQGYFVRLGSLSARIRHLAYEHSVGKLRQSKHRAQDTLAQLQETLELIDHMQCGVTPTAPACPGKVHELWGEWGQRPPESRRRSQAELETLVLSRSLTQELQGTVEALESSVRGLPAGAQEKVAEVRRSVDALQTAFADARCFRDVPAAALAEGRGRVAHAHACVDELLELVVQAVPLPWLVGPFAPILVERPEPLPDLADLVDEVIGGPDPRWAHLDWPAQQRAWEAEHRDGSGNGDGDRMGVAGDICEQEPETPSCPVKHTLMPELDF
Sequence of Perilipin-5 (Homo sapiens) + 1-acylglycerol-3-phosphate O-acyltransferase ABHD5 (Homo sapiens) (Q8WTS1 whole entry, looked up): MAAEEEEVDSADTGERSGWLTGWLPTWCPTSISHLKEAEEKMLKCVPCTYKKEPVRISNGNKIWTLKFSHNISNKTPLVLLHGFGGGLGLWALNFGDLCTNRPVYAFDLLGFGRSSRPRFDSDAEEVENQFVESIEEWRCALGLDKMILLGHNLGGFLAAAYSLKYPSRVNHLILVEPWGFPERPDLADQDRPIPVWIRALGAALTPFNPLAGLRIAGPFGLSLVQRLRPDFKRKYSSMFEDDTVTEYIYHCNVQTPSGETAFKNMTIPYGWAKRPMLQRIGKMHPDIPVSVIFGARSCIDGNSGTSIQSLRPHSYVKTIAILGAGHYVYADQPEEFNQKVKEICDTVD
In the case of `COc1ccccc1/C=C/C(=O)NC1CC2CCC1C2` (stereo not drawn), the inhibition was -5.4%.
For `Cc1cccc(C)c1NC(=O)CCCSc1nnc(-c2ccco2)n1-c1ccccc1` the value was -1.49%.
For `CC(OC(=O)CCCOc1ccccc1)C(=O)Nc1ccc(Cl)cn1` (stereo not drawn) the value was -0.81%; for `O=C(Nc1nonc1-c1ccc(Cl)cc1)c1ccco1`, -2.13%; for `COC(=O)C1(C)NC(c2ccccc2OC)C2C(=O)N(c3ccccc3)C(=O)C21` (stereo not drawn), 69.3% (active).
For the molecule `CCN1/C(=C\c2ccc3ccccc3[n+]2CC)Sc2cc(C)ccc21`, the inhibition is 28.2% (active).
Regarding `Cc1ccc2nc(-c3ccco3)c(Cc3cccc(Cl)c3)n2c1`, the inhibition was 32.1% (active).
Under `COc1ccc(C2OC(=O)CC2C(=O)NC(C)C)cc1` (stereo not drawn) stands -1.02%.
Under `Cc1cccc(C(=O)Nc2ccc(C(=O)/C=C/c3cccs3)cc2)c1` stands 12.6%.
For `O=C(O)c1ccc2c(c1)C(=O)N(c1ccc(/C=C/C(=O)c3ccccc3)cc1)C2=O` the value was 50.4% (active); for `CCC(=O)Nc1ccc(C(=O)CSc2nnc(CNc3ccc(Cl)cc3)o2)cc1OC`, -15.2%; for `C[C@H](CO)N1C[C@H](C)[C@@H](CN(C)Cc2ccc(-c3ccccc3)cc2)Oc2ccc(NC(=O)Cn3cnnn3)cc2C1=O`, 1.64%.
With `O=[N+]([O-])c1ccc(N=NNc2ccc([N+](=O)[O-])cc2)cc1`, the inhibition was -4.36%.
Under `CC(C)OCCCNC(=O)CNC(=O)c1cccs1` stands 3.5%; under `O=C(CCl)Nc1ccc(Sc2ccc(NC(=O)CCl)cc2)cc1`, 28.2% (active); under `O=C(/C=C/c1ccc(OCc2c(F)cccc2Cl)cc1)N1CCOCC1`, -6.95%.
For `Nc1cc(N2CCCCCC2)c2nonc2c1[N+](=O)[O-]`, the inhibition is 3.02%.
Under `COc1cc(C)c(C)cc1S(=O)(=O)N1CCCc2ccccc21` stands 3.45%.
For `Cc1ccsc1C(=O)NC1CCCCC1C` (stereo not drawn) the value was 4.79%.
For `Cc1cc(-c2n[nH]c(=S)n2/N=C/C(Br)=C/c2ccccc2)n[nH]1` the value was 62.1% (active); for `O=C(Nc1nccs1)C1CCN(S(=O)(=O)c2ccc(Cl)c(C(F)(F)F)c2)CC1`, -4.59%.
For `Cc1ccc2c(c1)N(CC(=O)N1CCCc3ccccc31)C(=O)C(C)O2` (stereo not drawn), the inhibition was 5.29%.
For `COc1ccc(CN2CCN(Cc3cn(C)nc3-c3ccccc3)CC2CCO)c(C)c1C` (stereo not drawn) the value was 8.28%; for `COCCNC(=O)Nc1ccc2nc(-c3ccco3)c(-c3ccco3)nc2c1`, 22.6% (active).
For `CS(=O)(=O)N1CCCCC1c1cc(C(=O)NCc2ccccc2)no1` (stereo not drawn) the value was -1.92%.
For `Cc1ccc(C(c2sc3nc(C)nn3c2O)N2CCN(c3ccccc3)CC2)cc1` (stereo not drawn) the value was 2.33%.
For the molecule `O=C(O)CC(SCC(=O)Nc1ccc(Br)cc1)C(=O)O` (stereo not drawn), the inhibition is 0.5%.
For `Cc1ccc(-n2nc(-c3ccco3)cc2C(=O)NCc2cccnc2)cc1` the value was 36.3% (active).
As for `CC(=O)OCCOCn1cnn2c(=O)c(Br)c(C)nc12`, the inhibition was -1.92%.
Turning to `O=c1cc(O)c(-c2cccc(C(F)(F)F)c2)c(Cl)[nH]1`, the inhibition was 1.03%.
With `O=C1C(Cl)=C(Oc2ccccc2)C(=O)c2ccccc21`, the inhibition is 84.3% (active).
For `CC(C)[C@H](NC(=O)c1ccc(F)cc1)C(=O)OCC(=O)NC(=O)c1cccn1C` the value was -4.59%; for `C/C(=N\NC(=O)c1ccc(C)cc1)C1C(=O)c2ccccc2C1=O`, 5.2%; for `N#Cc1ccccc1S(=O)(=O)N1CCN(Cc2c(O)ccc3ccccc23)CC1`, 27.7% (active).
Under `COc1cc(/C=C/CO)cc(OC)c1O[C@@H]1O[C@H](CO)[C@@H](O)[C@H](O)[C@H]1O` stands -1.15%; under `Cc1cccc(C)c1NC(=O)CN1C(=O)C(C)Oc2ccccc21` (stereo not drawn), -5.51%.
Turning to `O=C(Cc1ccccn1)c1ccc(O)cc1O`, the inhibition was -1.78%.
Under `CCOC(=O)[C@]12CCCC=C1N(Cc1ccc3c(c1)OCO3)C(=O)[C@H](CC(=O)N1CCN(C(=O)c3ccco3)CC1)C2` stands 5.36%; under `Cc1cc(C(=O)NCCc2ccc(Cl)cc2)n(-c2ccccc2)n1`, 1.98%; under `CC1(C(=O)NS(=O)(=O)c2ccccc2)CCN1C(=O)C/C=C/c1ccccc1` (stereo not drawn), 11%.
For `Cc1ccc(S(=O)(=O)N2CCC(C(=O)N[C@@H](C)C(=O)NCCc3ccccc3)CC2)cc1`, the inhibition was -6.43%.
For `CCOCCCNC(=O)c1ccc(CS(=O)(=O)c2cccc(C(F)(F)F)c2)o1` the value was 9.27%.
Under `O=[N+]([O-])/C=C/c1ccc2c(ccn2Cc2ccccc2)c1` stands 92% (active); under `COC(=O)COc1cccc2c(=O)n(CC(=O)NCc3ccccc3)ccc12`, -4.9%; under `O=C(Cn1nnc(N2CCCCC2)n1)c1ccc(Cl)c(Cl)c1`, -2.6%.
Under `COC(C[C@H](O)CC(=O)[C@@H](C)OCc1ccccc1)OC` stands 2.47%; under `COc1ccc(C(=O)/C=C/c2cccnc2)c(OC)c1`, 22.4% (active).
In the case of `NC(=O)COc1ccc(C23CC4CC(CC(C4)C2)C3)cc1`, the inhibition is -7.75%.
In the case of `CC1(C(=O)NS(=O)(=O)c2ccc(C#N)cc2)CCN1C(=O)c1ccc(C2CCCCC2)cc1` (stereo not drawn), the inhibition was -0.02%.
Consider `CC(NC(=O)Nc1cccc([N+](=O)[O-])c1)c1ccc2c(c1)OCO2` (stereo not drawn), for which the inhibition is 8.55%.
For `OC(c1ccccc1)(c1ccccc1)C1CCN(CCCOc2ccccc2)CC1` the value was 4.12%.
For `Cc1cccc(CS(=O)(=O)c2ncc(Cl)c(C(=O)Nc3ccc(F)cc3)n2)c1` the value was 53.6% (active); for `COc1ccc(C(C(=O)NCc2ccccc2)n2c(=O)c(-c3ccccc3)nc3ccccc32)cc1` (stereo not drawn), 18.6%; for `CC(=O)Nc1ccc(NC(=O)c2ccc3c(c2)C(=O)N(c2ccccc2C)C3=O)cc1`, 6.37%.
Under `COc1ccc(C(C(=O)NC(C)(C)C)N(C(=O)Cn2nnc3ccccc32)c2ccc(C(C)=O)cc2)cc1O` (stereo not drawn) stands -5.36%.
For the molecule `CCN(CC(=O)Nc1ccc(Cl)c(S(=O)(=O)N(C)C)c1)Cc1nc2ccccc2c(=O)[nH]1`, the inhibition was -4.43%.
For `CN(C)CCCNC(=O)/C=C/c1ccc(OCc2c(F)cccc2Cl)cc1` the value was 28.6% (active); for `Cc1c(C)c2c(OCC(=O)N[C@@H](C(=O)O)c3ccccc3)cc3c(c2oc1=O)CCC(C)(C)O3`, 9.96%.
